From PubChem BioAssay (EPA / NIEHS)
Results filed as inconclusive are left out. The source holds several records for some structures; these can differ, active in one and inactive in another. The source made the active and inactive calls. Rule for the calls, unless noted: active = hit-call score of the fitted dose curve at least 0.9, where 1 is the maximum; inconclusive = response in the unintended direction; inactive = score below 0.9.

Key:
[1] = biological target: Retinoic acid receptor alpha (Homo sapiens) (UniProt P10276); experiment: NVS_NR_hRARa_Agonist: NovaScreen (NVS) Nuclear Receptor Binding Assay for human Retinoic Acid Alpha Receptor Agonism (RAR) (AID 2283361)
Retinoic acid receptor alpha (Homo sapiens), sequence (P10276 whole entry, looked up): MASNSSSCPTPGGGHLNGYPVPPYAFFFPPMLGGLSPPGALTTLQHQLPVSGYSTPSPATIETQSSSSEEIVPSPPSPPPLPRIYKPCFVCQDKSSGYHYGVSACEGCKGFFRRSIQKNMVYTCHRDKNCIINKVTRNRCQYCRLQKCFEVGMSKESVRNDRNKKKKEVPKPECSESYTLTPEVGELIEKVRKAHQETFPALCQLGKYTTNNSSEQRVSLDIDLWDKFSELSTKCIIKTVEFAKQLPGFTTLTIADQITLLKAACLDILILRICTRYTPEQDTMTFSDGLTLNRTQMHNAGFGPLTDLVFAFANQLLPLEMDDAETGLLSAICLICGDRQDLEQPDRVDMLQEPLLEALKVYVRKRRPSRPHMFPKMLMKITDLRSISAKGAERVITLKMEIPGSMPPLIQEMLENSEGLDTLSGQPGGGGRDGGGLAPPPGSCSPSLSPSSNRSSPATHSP
Procedure, shortened: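 Agonist-mode TR-FRET binding format using extracted protein, measured at 2 h post-dosing. Initial duplicate single-point screen at 25 uM preceded concentration series for actives; activity was normalized to DMSO baseline.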

[2] = biological target: human Thyroid Receptor Alpha (TRa), THRA (gene 7067) (UniProt P10827); experiment: NVS_NR_hTRa_Antagonist: NovaScreen (NVS) Nuclear Receptor Binding Assay for human Thyroid Receptor Alpha Antagonism (TRa) (AID 2283362);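 note: activity is loss of signal relative to DMSO baseline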
Procedure, shortened: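 Actives from a duplicate 25 uM single-point screen were retested in concentration series. The cell-free antagonist-format binding assay was read by AlphaLISA chemiluminescence at 1 h, scored as signal loss relative to DMSO.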

[3] = biological target: Glucocorticoid receptor (Homo sapiens) (UniProt P04150); experiment: NVS_NR_hGR: NovaScreen (NVS) Nuclear Receptor Binding Assay for human Glucocorticoid Receptor (GR) (AID 2283363);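 for AC50: activity is loss of specific radioligand binding signal relative to DMSO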
Glucocorticoid receptor (Homo sapiens), sequence (P04150 whole entry, looked up): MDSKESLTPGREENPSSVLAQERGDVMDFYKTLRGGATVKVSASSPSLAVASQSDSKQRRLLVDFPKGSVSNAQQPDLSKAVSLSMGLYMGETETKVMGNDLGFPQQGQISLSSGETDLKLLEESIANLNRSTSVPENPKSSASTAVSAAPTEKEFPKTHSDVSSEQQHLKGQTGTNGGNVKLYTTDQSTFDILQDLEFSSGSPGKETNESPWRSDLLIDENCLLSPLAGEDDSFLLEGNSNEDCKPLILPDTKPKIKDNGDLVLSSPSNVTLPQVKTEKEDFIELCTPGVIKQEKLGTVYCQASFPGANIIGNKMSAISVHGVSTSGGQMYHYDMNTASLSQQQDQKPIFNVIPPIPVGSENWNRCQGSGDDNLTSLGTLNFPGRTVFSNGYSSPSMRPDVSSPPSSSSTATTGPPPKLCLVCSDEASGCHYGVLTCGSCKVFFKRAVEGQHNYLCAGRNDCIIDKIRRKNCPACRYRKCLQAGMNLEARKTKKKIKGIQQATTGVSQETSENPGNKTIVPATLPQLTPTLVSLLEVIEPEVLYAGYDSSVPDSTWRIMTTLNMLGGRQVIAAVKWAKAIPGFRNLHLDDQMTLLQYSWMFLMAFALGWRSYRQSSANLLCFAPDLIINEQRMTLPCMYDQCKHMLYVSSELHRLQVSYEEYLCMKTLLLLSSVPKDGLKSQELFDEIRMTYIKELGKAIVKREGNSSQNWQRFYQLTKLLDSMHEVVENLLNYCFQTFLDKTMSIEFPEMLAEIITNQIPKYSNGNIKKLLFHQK
Procedure, shortened: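 Compounds first tested in duplicate at 25 uM, actives followed up in concentration series. Binding to extracted GR protein measured as competitive radioligand displacement, filter scintillation read 16 h post-dosing, normalised to DMSO.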

[4] = biological target: Nuclear receptor subfamily 1 group I member 2 (Homo sapiens) (UniProt O75469); experiment: NVS_NR_hPXR: NovaScreen (NVS) Nuclear Receptor Binding Assay for human Pregnane X Receptor (PXR) (AID 2283365);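 note: a drop in FRET signal versus DMSO baseline means the compound binds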
Nuclear receptor subfamily 1 group I member 2 (Homo sapiens), sequence (O75469 whole entry, looked up): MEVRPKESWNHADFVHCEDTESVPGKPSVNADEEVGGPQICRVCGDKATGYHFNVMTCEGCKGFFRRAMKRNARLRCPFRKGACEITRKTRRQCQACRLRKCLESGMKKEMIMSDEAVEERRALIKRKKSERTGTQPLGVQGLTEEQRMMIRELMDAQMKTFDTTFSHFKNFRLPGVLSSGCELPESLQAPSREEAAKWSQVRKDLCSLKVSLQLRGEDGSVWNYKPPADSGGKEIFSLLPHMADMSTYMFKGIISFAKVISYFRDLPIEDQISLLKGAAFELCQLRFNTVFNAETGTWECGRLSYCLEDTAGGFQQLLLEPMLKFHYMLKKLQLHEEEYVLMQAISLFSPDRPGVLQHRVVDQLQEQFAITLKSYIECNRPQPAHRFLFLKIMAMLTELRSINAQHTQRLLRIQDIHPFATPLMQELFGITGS
Procedure, shortened: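 Human PXR binding measured by TR-FRET in a cell-free format, 2 h exposure. Single-concentration duplicates at 25 uM preceded concentration-response retests of actives; endpoint fitted positively relative to DMSO, loss of signal indicating binding.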

[5] = biological target: Estrogen receptor beta (Homo sapiens) (UniProt Q92731); experiment: OT_ER_ERbERb_1440: Odyssey Thera (OT) 24-hour HEK293T Protein-Complementation Assay for Estrogen Receptor-beta/-beta Homodimer (AID 2283380);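 note: fluorescence gain from ER beta LBD homodimer complementation read by laser scanning cytometry; scored as signal increase over DMSO baseline for both agonists and antagonists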
Estrogen receptor beta (Homo sapiens), sequence (Q92731 whole entry, looked up, the tested form may be a part): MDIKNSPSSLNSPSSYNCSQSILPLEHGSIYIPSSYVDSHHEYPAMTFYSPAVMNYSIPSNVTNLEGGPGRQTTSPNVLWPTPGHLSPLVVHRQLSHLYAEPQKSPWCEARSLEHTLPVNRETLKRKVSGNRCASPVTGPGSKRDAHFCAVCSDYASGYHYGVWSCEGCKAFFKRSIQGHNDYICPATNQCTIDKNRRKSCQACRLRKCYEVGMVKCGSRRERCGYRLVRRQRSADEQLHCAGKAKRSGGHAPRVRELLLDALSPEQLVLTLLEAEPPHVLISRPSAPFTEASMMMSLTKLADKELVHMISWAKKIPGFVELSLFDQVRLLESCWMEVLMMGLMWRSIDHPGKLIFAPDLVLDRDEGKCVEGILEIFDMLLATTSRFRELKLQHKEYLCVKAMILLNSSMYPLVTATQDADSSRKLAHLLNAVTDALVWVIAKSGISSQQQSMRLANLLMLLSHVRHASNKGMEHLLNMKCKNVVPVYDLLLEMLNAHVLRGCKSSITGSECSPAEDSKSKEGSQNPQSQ
Procedure, shortened: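 Fluorescence increase, nuclear for agonists or whole-cell for antagonists, relative to DMSO vehicle, quantified by laser scanning cytometer after fixation and Draq5 staining. Readout from 24 h treatment of HEK293T cells carrying complementation-paired ER beta LBD (aa 310-547).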

[6] = biological target: Estrogen receptor (Homo sapiens) (UniProt P03372); experiment: OT_ERa_GFPERaERE_0120: Odyssey Thera (OT) 2-hour HeLa Transcription Induction Assay for Estrogen Receptor (AID 2283382)
Estrogen receptor (Homo sapiens), sequence (P03372 whole entry, looked up): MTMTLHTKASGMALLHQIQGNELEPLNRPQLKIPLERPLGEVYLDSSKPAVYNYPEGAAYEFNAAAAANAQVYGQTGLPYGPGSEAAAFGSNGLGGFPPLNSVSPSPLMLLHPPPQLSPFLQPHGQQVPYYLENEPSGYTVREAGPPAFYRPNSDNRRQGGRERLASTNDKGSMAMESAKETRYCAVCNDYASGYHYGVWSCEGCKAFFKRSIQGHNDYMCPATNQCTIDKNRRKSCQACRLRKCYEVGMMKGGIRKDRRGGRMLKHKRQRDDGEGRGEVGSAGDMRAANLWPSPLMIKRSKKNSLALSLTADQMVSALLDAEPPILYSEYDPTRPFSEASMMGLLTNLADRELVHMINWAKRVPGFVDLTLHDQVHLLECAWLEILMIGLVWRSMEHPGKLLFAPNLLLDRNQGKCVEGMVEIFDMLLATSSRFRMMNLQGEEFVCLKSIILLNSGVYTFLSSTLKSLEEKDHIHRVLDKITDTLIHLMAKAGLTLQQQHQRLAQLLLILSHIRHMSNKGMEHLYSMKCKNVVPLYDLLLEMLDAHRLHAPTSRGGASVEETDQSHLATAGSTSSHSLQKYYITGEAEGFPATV
Procedure, shortened: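 Cells (human cervical HeLa) receive compound, incubate 2 hours, then are imaged for fluorescent reporter induction. Images are quantified by high content analysis, and activity is fitted as gain of signal against DMSO.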

[7] = biological target: Retinoic acid receptor RXR-alpha (Homo sapiens) (UniProt P19793); experiment: OT_NURR1_NURR1RXRa_0480: Odyssey Thera (OT) 8-hour HEK293T Protein Complementation Assay for Nurr1/retinoid X receptor (RXR) (AID 2283385)
Retinoic acid receptor RXR-alpha (Homo sapiens), sequence (P19793 whole entry, looked up, the tested form may be a part): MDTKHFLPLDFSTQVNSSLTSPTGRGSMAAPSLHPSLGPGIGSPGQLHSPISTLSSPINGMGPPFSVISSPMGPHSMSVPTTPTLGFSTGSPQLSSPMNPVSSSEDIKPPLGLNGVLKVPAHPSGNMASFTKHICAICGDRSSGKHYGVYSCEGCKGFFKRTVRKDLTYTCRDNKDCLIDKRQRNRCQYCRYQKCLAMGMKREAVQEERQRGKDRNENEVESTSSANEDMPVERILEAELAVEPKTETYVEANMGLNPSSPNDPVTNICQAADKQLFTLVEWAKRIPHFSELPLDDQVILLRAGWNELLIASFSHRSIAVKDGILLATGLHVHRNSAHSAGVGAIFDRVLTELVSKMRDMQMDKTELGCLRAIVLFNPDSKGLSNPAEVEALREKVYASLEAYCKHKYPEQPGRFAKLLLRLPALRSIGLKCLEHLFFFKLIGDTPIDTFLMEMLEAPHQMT
Procedure, shortened: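 Interaction of bait and prey reconstitutes a functional reporter, whose fluorescence was measured in HEK293T cells dosed with compound for 8 hours. Signal gain relative to DMSO defined the single endpoint.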

[8] = biological target: Peroxisome proliferator-activated receptor gamma (Homo sapiens) (UniProt P37231); experiment: OT_PPARg_PPARgSRC1_0480: Odyssey Thera (OT) 8-hour Protein-Complementation Assay for Peroxisome Proliferator-activated Receptor Gamma / SRC-1 Co-activator (AID 2283387);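 note: nuclear to cytoplasmic split Venus YFP fluorescence ratio reporting PPARg SRC-1 interaction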
Peroxisome proliferator-activated receptor gamma (Homo sapiens), sequence (P37231 whole entry, looked up, the tested form may be a part): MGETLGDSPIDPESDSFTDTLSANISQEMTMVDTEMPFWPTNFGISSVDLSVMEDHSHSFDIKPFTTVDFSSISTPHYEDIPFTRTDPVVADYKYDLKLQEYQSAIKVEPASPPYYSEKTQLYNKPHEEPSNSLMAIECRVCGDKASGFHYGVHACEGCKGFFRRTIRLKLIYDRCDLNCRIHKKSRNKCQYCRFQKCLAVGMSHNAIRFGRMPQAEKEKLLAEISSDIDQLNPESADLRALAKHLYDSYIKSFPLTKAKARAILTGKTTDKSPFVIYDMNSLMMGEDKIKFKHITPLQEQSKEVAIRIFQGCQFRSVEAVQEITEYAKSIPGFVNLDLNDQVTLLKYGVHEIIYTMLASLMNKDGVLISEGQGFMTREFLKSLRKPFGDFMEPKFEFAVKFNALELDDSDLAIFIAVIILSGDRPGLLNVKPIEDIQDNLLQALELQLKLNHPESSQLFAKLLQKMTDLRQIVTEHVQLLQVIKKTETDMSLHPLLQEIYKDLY
Procedure, shortened: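 Protein-fragment complementation of split Venus YFP reports PPARg/SRC-1 interaction in HEK293T (transfected 48 h before treatment), exposed 8 h. Readout: N/C fluorescence ratio at 488 nm from imaging, Draq5 for segmentation, positive fit relative to DMSO.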

[9] = biological target: Peroxisome proliferator-activated receptor gamma (Homo sapiens) (UniProt P37231); experiment: OT_PPARg_PPARgSRC1_1440: Odyssey Thera (OT) 24-hour Protein-Complementation Assay for Peroxisome Proliferator-activated Receptor Gamma/ SRC-1 Co-activator (AID 2283388);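 note: nuclear to cytoplasmic ratio of reconstituted Venus YFP fluorescence in fixed imaged cells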
Procedure, shortened: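 Readout is the 488 nm N/C fluorescence ratio from fixed, Draq5-stained HEK293T cells after 24 h compound exposure. Cells carried transiently transfected PPARg and SRC-1 fused to Venus fragments, transfected 48 h before treatment.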

[10] = biological target: rat Androgen Receptor (AR), Ar (gene 24208) (UniProt P15207); experiment: NVS_NR_rAR: NovaScreen (NVS) Nuclear Receptor Binding Assay for rat Androgen Receptor (AR) (AID 2283366)
Procedure, shortened: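 Actives from a duplicate single-concentration (25 uM) primary run went on to concentration series. Displacement of radioligand was counted by filtration and scintillation, 18 h post-dose, using prostate extracts from testosterone-pretreated rats, with DMSO as baseline.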

[11] = biological target: mouse Estrogen Receptor alpha (Era), Esr1 (gene 13982) (UniProt P19785); experiment: NVS_NR_mERa: NovaScreen (NVS) Nuclear Receptor Binding Assay for mouse Estrogen Receptor alpha (Era) (AID 2283378);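 note: hit means loss of bound radioligand signal relative to DMSO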
mouse Estrogen Receptor alpha (Era), Esr1 (gene 13982), sequence (P19785 whole entry, looked up): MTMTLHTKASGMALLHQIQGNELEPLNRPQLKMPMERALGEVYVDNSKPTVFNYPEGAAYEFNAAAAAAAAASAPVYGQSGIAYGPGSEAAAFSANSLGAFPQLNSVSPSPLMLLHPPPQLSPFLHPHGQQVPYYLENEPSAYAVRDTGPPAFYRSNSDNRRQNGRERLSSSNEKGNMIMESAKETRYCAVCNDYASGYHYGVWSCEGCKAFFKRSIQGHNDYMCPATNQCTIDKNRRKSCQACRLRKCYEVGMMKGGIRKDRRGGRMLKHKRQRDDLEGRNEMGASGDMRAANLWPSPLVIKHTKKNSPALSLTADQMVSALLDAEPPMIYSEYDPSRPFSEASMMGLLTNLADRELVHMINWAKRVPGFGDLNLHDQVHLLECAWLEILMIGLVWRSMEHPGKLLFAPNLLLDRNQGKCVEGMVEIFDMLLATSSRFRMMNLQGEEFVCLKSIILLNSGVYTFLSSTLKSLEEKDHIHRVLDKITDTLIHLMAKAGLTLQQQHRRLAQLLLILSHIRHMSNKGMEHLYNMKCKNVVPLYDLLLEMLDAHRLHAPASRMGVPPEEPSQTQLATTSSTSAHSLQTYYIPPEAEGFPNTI
Procedure, shortened: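 Filter radiodetection of radioligand displacement from extracted receptor protein, measured 18 h post-dose. Single 25 uM concentration in duplicate initially, with concentration-series follow-up. Binding loss fitted relative to DMSO.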

[12] = biological target: Agonist Androgen Response Element (ARE), AR (gene 367) (UniProt P10275); experiment: OT_AR_ARELUC_AG_1440: Odyssey Thera (OT) 24-hour CHO-K1 Luciferase Assay for Agonist Androgen Response Element (ARE) (AID 2283379)
Procedure, shortened: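 Readout: luciferase bioluminescence from CHO-K1 ARE-luc cells, measured 24 h post-dosing; agonism = increased mean luminescence vs DMSO controls, fitted in positive direction.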

[13] = biological target: Estrogen receptor (Homo sapiens) (UniProt P03372); experiment: OT_ERa_GFPERaERE_0480: Odyssey Thera (OT) 8-hour HeLa Transcription Induction Assay for Estrogen Receptor (AID 2283381; active = hit-call score of the fitted dose curve at least 0.9, where 1 is the maximum; inactive = score below 0.9)
Procedure, shortened: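 Human cervical HeLa cells were treated for 8 hours, after which ERE-driven GFP induction was measured by fluorescence microscopy; increases over DMSO baseline defined activity.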

[14] = biological target: Retinoic acid receptor RXR-alpha (Homo sapiens) (UniProt P19793); experiment: OT_NURR1_NURR1RXRa_1440: Odyssey Thera (OT) 24-hour HEK293T Protein Complementation Assay for Nurr1/retinoid X receptor (RXR) (AID 2283386)
Procedure, shortened: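 Steps: fragment-tagged Nurr1 and RXRα expressed in HEK293T; compounds added; after 24 h, complemented reporter quantified by fluorescence intensity; signal increase over DMSO fitted as the single endpoint.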

[15] = biological target: rat Serotonin Transporter (SERT), Slc6a4 (gene 25553) (UniProt P31652); experiment: NVS_TR_rSERT: NovaScreen (NVS) Transporter Assay for rat Serotonin Transporter (SERT) (AID 2283375)
Procedure, shortened: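 Radioligand binding with competitive displacement on rat forebrain membrane preparations, counted by filtration and scintillation after 1 h. Primary single-point duplicates at 25 uM; active chemicals followed up in concentration-response. DMSO served as baseline.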

[16] = biological target: human Norepinephrine Transporter (NET), SLC6A2 (gene 6530) (UniProt P23975); experiment: NVS_TR_hNET: NovaScreen (NVS) Transporter Assay for human Norepinephrine Transporter (NET) (AID 2283377);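 note: cell-free membrane protein extracted from CHO cells expressing human NET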
Procedure, shortened: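 Single-concentration duplicate screen at 25 uM, then concentration-response for actives; displacement of specific radioligand from human NET in CHO membrane extracts, filter-based scintillation detection at 1 h relative to DMSO.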

[17] = biological target: Bile acid receptor (Homo sapiens) (UniProt Q96RI1); experiment: OT_FXR_FXRSRC1_0480: Odyssey Thera (OT) 8-hour HEK293T Protein-Complementation Assay for Farnesoid X receptor/SRC-1 Co-activator (AID 2283383)
Bile acid receptor (Homo sapiens), sequence (Q96RI1 whole entry, looked up): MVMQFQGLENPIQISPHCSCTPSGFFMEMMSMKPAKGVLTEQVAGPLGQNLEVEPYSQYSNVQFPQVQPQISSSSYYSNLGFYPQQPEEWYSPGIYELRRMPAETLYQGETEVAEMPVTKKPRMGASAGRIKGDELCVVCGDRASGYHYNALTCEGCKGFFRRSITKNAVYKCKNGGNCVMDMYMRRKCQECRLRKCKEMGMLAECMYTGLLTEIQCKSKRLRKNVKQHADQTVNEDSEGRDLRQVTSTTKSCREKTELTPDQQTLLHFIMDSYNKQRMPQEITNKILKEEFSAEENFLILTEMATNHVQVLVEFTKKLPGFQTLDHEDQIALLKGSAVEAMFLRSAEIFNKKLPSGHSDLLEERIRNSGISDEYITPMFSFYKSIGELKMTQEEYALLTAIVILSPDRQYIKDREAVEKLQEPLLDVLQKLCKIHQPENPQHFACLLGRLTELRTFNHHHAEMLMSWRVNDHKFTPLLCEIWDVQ
Procedure, shortened: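 PCA, HEK293T, 8 h compound exposure; FXR–SRC-1 binding reconstitutes split reporter; fluorescence intensity; positive-direction fit vs DMSO.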

[18] = biological target: guinea pig Sigma Receptor, Non-selective Binding, SIGMAR1 (gene 100135589) (UniProt Q60492); experiment: NVS_OR_gSIGMA_NonSelective: NovaScreen (NVS) Nuclear Receptor Binding Assay for guinea pig Sigma Receptor, Non-selective Binding (AID 2283367)
Procedure, shortened: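 Guinea pig brain membrane sigma sites were labelled with a radioligand, and bound radioactivity was counted after filtration 1 h post-dose. Compounds were screened at 25 uM in duplicate, then retested as concentration series when active.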

Measured: AC50

O=C(O)c1cc(O)c2ccccc2c1O
active: [2] 18.4 µM | [3] 9.52 µM | [4] 5.21 µM | [6] 25.4 µM | [8] 73.7 µM | [9] 73.2 µM
inactive: [1] | [5] | [7]

Oc1ccc(-c2ccccc2)c(Cl)c1
inactive: [1] | [11] | [12] | [6] | [7] | [8] | [9]
active: [10] 16.3 µM | [5] 18.1 µM | [13] 91 µM | [14] 69.5 µM

CC1=NN(c2ccc(S(=O)(=O)O)cc2)C(=O)C1N=Nc1ccccc1 (stereo not given)
inactive: [13] | [6] | [8]
active: [3] 12.8 µM

Cc1ccc([N+](=O)[O-])cc1N
inactive: [4] | [15] | [16] | [5] | [13] | [6] | [17] | [7] | [8]

CCCCCCCCCCCCc1ccc(O)cc1
active: [5] 0.981 µM | [13] 0.444 µM | [6] 0.612 µM
inactive: [4] | [11] | [9]

CCCC(CC)c1ccccc1 (stereo not given)
inactive: [3] | [5] | [6] | [7] | [8] | [9]

CC(C)[N+](C)(CCOC(=O)C1c2ccccc2Oc2ccccc21)C(C)C
inactive: [3]
active: [18] 2.4 µM

CCCCc1ccc(Cl)cc1
inactive: [4] | [5] | [6] | [17] | [7] | [8] | [9]

CCc1occc(=O)c1O
inactive: [4] | [13] | [6] | [17] | [7] | [8] | [9]

CCCCC(=O)O
active: [3] 8.11 µM
inactive: [3] | [5] | [13] | [6] | [17] | [8]

CCCCNS(=O)(=O)c1ccc(C)cc1
inactive: [1] | [4] | [13] | [6] | [8] | [9]

CCOC(=O)/C=C\C(=O)OCC
inactive: [3]

C=C(C)C1CC=C(C)CC1 (stereo not given)
inactive: [3] | [13] | [6] | [7] | [14]

COc1ccc(-c2coc3cc(O)cc(O)c3c2=O)cc1
inactive: [4] | [11] | [8]
active: [5] 2.61 µM | [6] 12.4 µM
